A selection: hits, their analogues and other compounds. The true share with any hit is near 2.5%.
Cruzain inh Det = blocks cruzain activity in presence of Triton detergent; Potency, µM, inactives show max response, negative = inhibition, hits mostly inhibitors; 200,000 tested, 0.43% active; purified cruzain, Z-FR-AMC fluorescence, 0.01% Triton; AID 1478;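 further: plate controls were neutral wells for no effect and buffer without enzyme for full effect; nearly all actives have a fitted effect of over 40% in size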
Target sequence (P25779 123-467 limits assumed): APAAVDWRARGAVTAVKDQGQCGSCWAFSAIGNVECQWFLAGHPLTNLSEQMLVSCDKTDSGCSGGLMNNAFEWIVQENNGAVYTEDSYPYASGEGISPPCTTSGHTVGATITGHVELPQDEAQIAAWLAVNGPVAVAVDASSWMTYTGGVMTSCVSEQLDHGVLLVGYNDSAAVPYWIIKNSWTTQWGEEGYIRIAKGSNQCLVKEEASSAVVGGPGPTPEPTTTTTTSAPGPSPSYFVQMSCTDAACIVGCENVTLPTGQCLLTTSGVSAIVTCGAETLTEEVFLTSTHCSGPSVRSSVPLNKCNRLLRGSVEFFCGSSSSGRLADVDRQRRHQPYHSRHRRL
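Cysteine protease activity tested under reducing, mildly acidic conditions (100 mM sodium acetate pH 5.5, 5 mM DTT) plus 0.01% Triton X-100. Cruzain 1.5 nM; substrate Z-FR-AMC 2 uM; 15 min compound preincubation at room temperature.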
Cruzain inh noDet = blocks cruzain activity in detergent-free assay; purified cruzain, Z-FR-AMC fluorescence, no detergent; Potency, µM, for inactives: max response, negative = inhibition, hits mostly inhibitors; P25779; AID 1476; 200,000 tested, 2.3% active;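 further: plate controls were enzyme without inhibitor for no effect and buffer without enzyme for full effect; nearly all actives have a fitted effect of over 40% in size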
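Detergent-free condition (0.00005% Triton X-100) in acetate buffer pH 5.5 with DTT. 1.5 nM enzyme and compound were pre-mixed 15 min, then 2 uM Z-FR-AMC substrate added; reaction progress from fluorescence change between first and third reads (60 s).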
* = called active by the depositor. The call rests on the fitted dose curve; in most records, active means well fitted curve in the direction sought with a large enough effect; inconclusive means small, poorly fitted or top-dose-only effect, or another doubt; inactive means no such curve, though single readings can be large; an effect the other way counts as inactive or inconclusive. Potency means the concentration at half of the fitted maximal effect.

CCCc1nnc(NC(=O)Nc2ccccc2Cl)s1 was read as Cruzain inh Det -2% and Cruzain inh noDet -12%.
Screening Cc1sc2nc(SCC(=O)NCc3ccco3)n(Cc3ccccc3)c(=O)c2c1C returned Cruzain inh Det -3% and Cruzain inh noDet 4%.
`COc1ccc(/C=C2/C(=O)N(Cc3ccccc3)N=C2C)cc1` gave Cruzain inh Det 0% and Cruzain inh noDet 1%.
Screening Cn1cccc1C(=O)N1CCC2(CC1)CN(C(=O)Nc1cccc(C#N)c1)C2 returned Cruzain inh Det 0% and Cruzain inh noDet 0%.
Screening O=C1N=C(N2CCOCC2)S/C1=C\c1ccc(-c2ccccc2Cl)o1 returned Cruzain inh Det -27% and Cruzain inh noDet 32µM*.
`COc1ccccc1CNC(=O)CCCn1c(=O)c2ccccc2n(Cc2ccc(C)cc2)c1=O` gave Cruzain inh Det -3% and Cruzain inh noDet -8%.
For Cc1cc2ncn(CC(=O)O)c2cc1C the results were Cruzain inh Det -1% and Cruzain inh noDet 1%.
For O=S(=O)(Nc1nc2ccccc2nc1N1CCc2ccccc2C1)c1ccc(Cl)cc1 the results were Cruzain inh Det -5% and Cruzain inh noDet -76%.
For N#Cc1ccc(-c2cccnc2)nc1SCC(=O)Nc1sc2c(c1C#N)CCC2 the results were Cruzain inh Det 3% and Cruzain inh noDet -1%.
CCOC(=O)c1ccc(NC(=O)CCc2c(C)n(CC)c3cc(-c4ccccc4OC)nn3c2=O)cc1 was read as Cruzain inh Det 1% and Cruzain inh noDet -12%.
CC(C)=CCSc1nnc([C@@H](N)Cc2c[nH]c3ccccc23)o1 was read as Cruzain inh Det -9% and Cruzain inh noDet 1%.
For Cc1ccc(NC(=O)C2CCCN(c3ncnc4onc(C)c34)C2)cc1Cl (configuration not stated) the results were Cruzain inh Det 7% and Cruzain inh noDet 3%.
Screening O=C(Nc1ccc(O)c(-c2nc3ccccc3o2)c1)C1(c2ccc(Cl)cc2)CCCC1 returned Cruzain inh Det 7% and Cruzain inh noDet 5µM*.
CN(C)c1ccc(NC(=O)/C=C/c2ccccc2Cl)cc1 was read as Cruzain inh Det -4% and Cruzain inh noDet -15%.
`N#C/C(=C\c1ccc(-c2ccccc2)o1)C(=O)Nn1cnnc1` gave Cruzain inh Det -6% and Cruzain inh noDet -2%.
`Cc1cc(-c2nc3ncccc3o2)ccc1NC(=O)c1ccc(Cl)cc1` gave Cruzain inh Det 1% and Cruzain inh noDet -4%.
`Cc1ccc(Cn2ccc(NC(=O)c3cc(-c4ccc(Cl)cc4)on3)n2)cc1` gave Cruzain inh Det -3% and Cruzain inh noDet 1%.
Screening CCOc1ccc(N(CC)C(=O)Cn2cnc3sc(C)c(S(=O)(=O)N4CCN(c5ncccn5)CC4)c3c2=O)cc1 returned Cruzain inh Det -1% and Cruzain inh noDet -5%.
Screening Cc1ccc(-n2cccc2/C=C2/NC(=O)N(CC(=O)Nc3cccc(C)c3)C2=O)cc1 returned Cruzain inh Det -4% and Cruzain inh noDet 5µM*.
`CCOC(=O)COc1cccc2c(=O)n(CC(=O)NCc3ccc4c(c3)OCO4)ccc12` gave Cruzain inh Det -5% and Cruzain inh noDet -1%.
O=C(Cn1c(=O)n2nc(-c3cccc(F)c3)nc2c2ccccc21)N1CCN(c2ccc(F)cc2)CC1 was read as Cruzain inh Det 0% and Cruzain inh noDet 14%.
`CC1=C(C(=O)Nc2ccc(Cl)cc2)C(c2cccs2)n2nc(SCc3cccc(Cl)c3)nc2N1` (configuration not stated) gave Cruzain inh Det -1% and Cruzain inh noDet 3.2µM*.
Screening COc1ccc(N=Nc2nc(-c3ccccc3)c(-c3ccccc3)[nH]2)cc1 returned Cruzain inh Det -2% and Cruzain inh noDet 25µM*.
`Cc1ccc(-c2csc(NC(=S)NC(=O)/C=C/c3ccco3)n2)cc1` gave Cruzain inh Det 1% and Cruzain inh noDet inconclusive.
Screening Cc1ccc(NC(=O)Cc2nnc(SCC(=O)c3ccc(Br)cc3)n2C)cc1Cl returned Cruzain inh Det 7% and Cruzain inh noDet 13µM*.
`CCOC(=O)c1cnc2c(Cl)cc(Cl)cc2c1Nc1ccccc1OC` gave Cruzain inh Det -2% and Cruzain inh noDet -1%.
Screening Cc1ccc(-c2nnc(SCC(=O)Nc3sc(C)c(C)c3C#N)n2C)cc1 returned Cruzain inh Det 1% and Cruzain inh noDet inconclusive.
`Nc1ccc(O)c(-c2nc3ccccc3s2)c1` gave Cruzain inh Det -24% and Cruzain inh noDet 3.2µM*.
O=C(Cc1ccc(Cl)cc1)Nc1ccc2oc(-c3ccccc3F)nc2c1 was read as Cruzain inh Det -1% and Cruzain inh noDet 7.9µM*.
For COc1ccc(-c2cc(-c3ccc(C)cc3)nc(SCc3nnc(-c4ccccc4)o3)c2C#N)cc1OC the results were Cruzain inh Det -1% and Cruzain inh noDet 10µM*.
For Cc1ccccc1-n1c(SCC(N)=O)nc2sc(-c3ccccc3)cc2c1=O the results were Cruzain inh Det -5% and Cruzain inh noDet 10%.
Screening O=C(Nc1cccc(C(F)(F)F)c1)c1cc(S(=O)(=O)N2CCCCC2)ccc1N1CCOCC1 returned Cruzain inh Det -12% and Cruzain inh noDet inconclusive.
Cc1ccc(-c2cc(C(=O)Nc3cc(C)ccc3C)[nH]n2)c(O)c1 was read as Cruzain inh Det -1% and Cruzain inh noDet 13µM*.
O=C(NCCCN1CCN(c2ccc(F)cc2)CC1)c1cnn(-c2ccc(F)cc2)c1-n1cccc1 was read as Cruzain inh Det -4% and Cruzain inh noDet -18%.
For O=C(NCCc1nc2ccccc2[nH]1)c1ccco1 the results were Cruzain inh Det -24% and Cruzain inh noDet 13µM*.
For C=C1c2ccccc2O[C@H](C(=O)OCC)[C@@H]1C1CCCCC1 (tested in a mixture with another compound) the results were Cruzain inh Det 4% and Cruzain inh noDet 9%.
`CCOC(=O)c1c(NC(=O)CC2SC(N)=NC2=O)sc2c1CCC(C)C2` (configuration not stated) gave Cruzain inh Det -12% and Cruzain inh noDet inconclusive.
`O=C(CSc1nc2c(oc3ccccc32)c(=O)n1-c1ccccc1F)Nc1ccccc1` gave Cruzain inh Det -1% and Cruzain inh noDet -25%.
`Cc1ccc2c(nc3s/c(=C/c4cccs4)c(=O)n32)c1C` gave Cruzain inh Det -2% and Cruzain inh noDet 16µM*.
For CCCCOC(=O)c1c(C)oc2c1cc(NS(=O)(=O)c1cc(OC)ccc1OC)c1ccccc12 the results were Cruzain inh Det -1% and Cruzain inh noDet 13µM*.
`O=C(Nc1ccc(Cl)cc1)Nc1ccc(N2CCCC2)c(S(=O)(=O)Nc2ccccc2Cl)c1` gave Cruzain inh Det -1% and Cruzain inh noDet inconclusive.
O=C(NCc1ccccc1Cl)c1cc2c(s1)-c1ccc(Cl)cc1SC2 was read as Cruzain inh Det -6% and Cruzain inh noDet 10µM*.
`CC(C)C(=O)CP(=O)(O)O` gave Cruzain inh Det -1% and Cruzain inh noDet 6%.
For Brc1cccc(-c2nnc(-c3ccccc3)o2)c1 the results were Cruzain inh Det 0% and Cruzain inh noDet -14%.
